From PubChem BioAssay AID1159580 (chemical genetic matrix, 2015)
Several values for one entry are separate records, joined by “and”; a condition that tells them apart may be missing. Equal values may be shown once. Screen size: about 5,500 compounds; about 2,000 (36%) were called active. Roughly 18% stayed inconclusive and do not appear here. Rule as the data show it: active = normalized growth mostly below about 0.91 (no sharp cut-off); inconclusive = no clear call, values can overlap the other calls; inactive = mostly above about 0.92. Some of the results follow.

Assay: chemical genetic growth profiling, strain panel (AID 1159580);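 also: tested at 20 µM; growth read once vehicle control cultures reached saturation at 30 °C; 1 = growth at the plate median or of vehicle wells; lower values mean less growth of the strain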
Conditions: growth OD

Measured: normalized growth

COc1ccc(C(=O)O)c(O)c1OC
inactive: S. cerevisiae deletion strains, locus YAL013W, strain DEP1, hits give low values 1.05 | S. cerevisiae deletion strains, locus YBR021W, strain FUR4, hits give low values 1.03 | S. cerevisiae deletion strains, locus YBR229C, strain ROT2, hits give low values 1.02 | S. cerevisiae deletion strains, locus YCL029C, strain bik1, hits give low values 0.992 | S. cerevisiae deletion strains, locus YDL035C, strain GPR1, hits give low values 1.04 | S. cerevisiae deletion strains, locus YDL074C, strain BRE1, hits give low values 1.04 | S. cerevisiae deletion strains, locus YDL101C, strain DUN1, hits give low values 1.01 | S. cerevisiae deletion strains, locus YDL134C, strain PPH21, hits give low values 1.02 | S. cerevisiae deletion strains, locus YDL185W, strain tfp1, hits give low values 0.999 | S. cerevisiae deletion strains, locus YDL192W, strain arf1, hits give low values 0.984 | S. cerevisiae deletion strains, locus YDR101C, strain arx1, hits give low values 0.985 | S. cerevisiae deletion strains, locus YDR150W, strain NUM1, hits give low values 1.01 | S. cerevisiae deletion strains, locus YDR162C, strain NBP2, hits give low values 1.03 | S. cerevisiae deletion strains, locus YDR318W, strain mcm21, hits give low values 0.988 | S. cerevisiae deletion strains, locus YDR388W, hits give low values 0.988 | S. cerevisiae deletion strains, locus YDR502C, strain sam2, hits give low values 0.994 | S. cerevisiae deletion strains, locus YEL061C, strain CIN8, hits give low values 1.01 | S. cerevisiae deletion strains, locus YER110C, hits give low values 0.987 | S. cerevisiae deletion strains, locus YER155C, strain BEM2, hits give low values 1.01 | S. cerevisiae deletion strains, locus YER167W, strain BCK2, hits give low values 1.02 | S. cerevisiae deletion strains, locus YGL078C, strain dbp3, hits give low values 0.999 | S. cerevisiae deletion strains, locus YGL086W, strain mad1, hits give low values 0.994 | S. cerevisiae deletion strains, locus YGL248W, strain PDE1, hits give low values 1.02 | S. cerevisiae deletion strains, locus YGR078C, strain PAC10, hits give low values 1.04 | S. cerevisiae deletion strains, locus YGR135W, strain pre9, hits give low values 1 | S. cerevisiae deletion strains, locus YGR252W, strain gcn5, hits give low values 1.06 | S. cerevisiae deletion strains, locus YHR030C, strain SLT2, hits give low values 1.01 and 1 | S. cerevisiae deletion strains, locus YHR079C, strain IRE1 (second series), hits give low values 0.986 | S. cerevisiae deletion strains, locus YHR079C, strain IRE1, hits give low values 0.996 | S. cerevisiae deletion strains, locus YHR094C, strain hxt1, hits give low values 0.987 | S. cerevisiae deletion strains, locus YHR129C, strain ARP1, hits give low values 1.01 | S. cerevisiae deletion strains, locus YHR200W, strain rpn10, hits give low values 0.997 | S. cerevisiae deletion strains, locus YIL066C, strain RNR3, hits give low values 1.03 | S. cerevisiae deletion strains, locus YIL073C, strain SPO22, hits give low values 1.02 | S. cerevisiae deletion strains, locus YIL125W, strain kgd1, hits give low values 0.988 | S. cerevisiae deletion strains, locus YIR030C, strain dcg1, hits give low values 0.996 | S. cerevisiae deletion strains, locus YJL095W, strain BCK1, hits give low values 1.04 and 1.01 | S. cerevisiae deletion strains, locus YJL134W, strain LCB3, hits give low values 1.01 | S. cerevisiae deletion strains, locus YJL168C, strain set2, hits give low values 0.997 | S. cerevisiae deletion strains, locus YJL187C, strain SWE1 (second series), hits give low values 1.01 | S. cerevisiae deletion strains, locus YJR043C, strain POL32, hits give low values 1.05 | S. cerevisiae deletion strains, locus YJR066W, strain TOR1, hits give low values 0.938 | S. cerevisiae deletion strains, locus YKL009W, strain mrt4, hits give low values 1.01 | S. cerevisiae deletion strains, locus YKL068W, hits give low values 0.989 | S. cerevisiae deletion strains, locus YKL085W, strain MDH1 (second series), hits give low values 0.996 | S. cerevisiae deletion strains, locus YKL085W, strain MDH1, hits give low values 0.996 | S. cerevisiae deletion strains, locus YKL190W, strain CNB1, hits give low values 1.01 | S. cerevisiae deletion strains, locus YKR001C, strain vps1, hits give low values 0.97 | S. cerevisiae deletion strains, locus YLR039C, strain RIC1, hits give low values 1.09 | S. cerevisiae deletion strains, locus YLR058C, strain SHM2, hits give low values 1.01 | S. cerevisiae deletion strains, locus YLR102C, strain apc9, hits give low values 0.996 | S. cerevisiae deletion strains, locus YLR113W, strain HOG1, hits give low values 1 | S. cerevisiae deletion strains, locus YLR262C, strain YPT6, hits give low values 1.12 | S. cerevisiae deletion strains, locus YLR268W, strain sec22, hits give low values 0.996 | S. cerevisiae deletion strains, locus YLR330W, strain CHS5, hits give low values 1.01 | S. cerevisiae deletion strains, locus YLR342W, strain FKS1 (second series), hits give low values 1.01 | S. cerevisiae deletion strains, locus YLR371W, strain rom2, hits give low values 0.981 | S. cerevisiae deletion strains, locus YLR418C, strain cdc73, hits give low values 1.04 | S. cerevisiae deletion strains, locus YML016C, strain PPZ1, hits give low values 1.01 | S. cerevisiae deletion strains, locus YML032C, strain rad52, hits give low values 1 | S. cerevisiae deletion strains, locus YML124C, strain tub3, hits give low values 0.997 | S. cerevisiae deletion strains, locus YMR078C, strain ctf18, hits give low values 0.998 | S. cerevisiae deletion strains, locus YMR223W, strain ubp8, hits give low values 0.996 | S. cerevisiae deletion strains, locus YMR307W, strain GAS1, hits give low values 1.22 | S. cerevisiae deletion strains, locus YNL067W, strain RPL9B, hits give low values 1.02 | S. cerevisiae deletion strains, locus YNL128W, strain TEP1, hits give low values 1.01 | S. cerevisiae deletion strains, locus YNL153C, strain GIM3, hits give low values 1.01 | S. cerevisiae deletion strains, locus YNL183C, strain NPR1, hits give low values 0.938 | S. cerevisiae deletion strains, locus YNL233W, strain BNI4, hits give low values 1.02 | S. cerevisiae deletion strains, locus YNL250W, strain rad50, hits give low values 0.991 | S. cerevisiae deletion strains, locus YNL271C, strain bni1, hits give low values 0.995 | S. cerevisiae deletion strains, locus YNL298W, strain CLA4, hits give low values 1.01 | S. cerevisiae deletion strains, locus YNL307C, strain MCK1, hits give low values 0.988 | S. cerevisiae deletion strains, locus YNR052C, strain pop2, hits give low values 0.981 | S. cerevisiae deletion strains, locus YOL012C, strain htz1 0.918 | S. cerevisiae deletion strains, locus YOL147C, strain pex11, hits give low values 0.988 | S. cerevisiae deletion strains, locus YOR061W, strain CKA2, hits give low values 1.01 | S. cerevisiae deletion strains, locus YOR069W, strain VPS5, hits give low values 1.01 | S. cerevisiae deletion strains, locus YOR136W, strain idh2, hits give low values 0.991 | S. cerevisiae deletion strains, locus YOR144C, strain elg1, hits give low values 0.991 | S. cerevisiae deletion strains, locus YOR184W, strain ser1, hits give low values 0.998 | S. cerevisiae deletion strains, locus YOR231W, strain MKK1, hits give low values 1 | S. cerevisiae deletion strains, locus YOR316C, strain cot1, hits give low values 0.992 | S. cerevisiae deletion strains, locus YPL256C, strain CLN2, hits give low values 1.02 | S. cerevisiae deletion strains, locus YPR119W, strain clb2, hits give low values 0.993 | S. cerevisiae deletion strains, locus YPR141C, strain kar3, hits give low values 0.989 | S. cerevisiae deletion strains, locus YPR163C, strain tif3, hits give low values 0.984 | S. cerevisiae deletion strains, locus YPR167C, strain met16, hits give low values 0.99 | S. cerevisiae deletion strains, strain wtn01, hits give low values 0.983 | S. cerevisiae strains, strain wild type, hits give low values 1.01
